The text below walks through data of PubChem BioAssay (NCATS).

Where “and” joins values, the source holds several entries; their conditions need not be identical. Equal values may be shown once. Records with an inconclusive call do not appear. Entries that show only a call come without a potency. Calls of active or inactive are those of the source. The call rests on the fitted dose curve; in most records, active means well fitted cell-killing curve with a large enough effect; inconclusive means small, poorly fitted or top-dose-only effect, or effect the other way; inactive means no such curve, though single readings can be large or run the other way.
Potency means the concentration at half of the fitted maximal effect.

The test can be described thus: Viability qHTS for spleen associated tyrosine kinase inhibitor (SYKi) drug resistant MV4-11 cells (AID 1963824). Further: nearly all actives have a fitted effect of over 35% in size. Particulars: SYKi-resistant MV4-11 viability, CellTiter-Glo, 72 h; series mostly up to 45 µM. The method in brief: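 SYK-inhibitor-resistant MV4-11 AML cells were seeded at 500 per well onto compound and cultured 72 hours (37 °C, 5% CO2). CellTiter-Glo was then added, and after 10 min at room temperature, luminescence gave viability.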
For orientation: qHTS replaces the single test concentration by a dilution series.
For `CO[C@H]1O[C@@H]2O[C@]3(C)CC[C@H]4[C@H](C)CC[C@@H]([C@H]1C)[C@@]24OO3`, the Potency is 2.91 µM (active).
For the molecule `CNCCC=C1c2ccccc2CCc2ccccc21`, the Potency was 14.6 µM (active).
On the same count and under the same terms, to `CC(C)(O)c1ccc2c(c1)C(=O)C[C@H]1[C@](C)(C(=O)O)CCC[C@]21C` belongs “inactive”.
With `COc1cc(N)c(Cl)cc1C(=O)NC[C@@H]1CCN2CCC[C@@H]12`, the Potency entry is “inactive”.
As for `CO/N=C(/C(=O)N[C@@H]1C(=O)N2C(C(=O)O)=C(CSC(=O)c3ccco3)CS[C@H]12)c1csc(N)n1`, the Potency entry is “inactive”.
Same read-out and setting: to `O=C(O[C@@H]1O[C@H](CO)[C@@H](O)[C@H](O)[C@H]1O)c1c(O)cc(O)cc1/C=C/c1ccccc1` belongs “inactive”; to `O=c1c2cccnc2n(-c2cccc([N+](=O)[O-])c2)c(=O)n1Cc1ccncc1`, “inactive”; to `Cc1cnc(NC(=O)Nc2cc(Br)c(C)cc2OCC2CNCCO2)cn1` (stereo unspecified), 0.82 µM (active).
Regarding `COC(=O)C12C(=O)C(C)=C(O)C1(C)C(C)=CC1C3(CO)CCC(O)C(C)(C)C3CCC12C` (stereo unspecified), the Potency result is “inactive”.
On the same count and under the same terms, to `CC(=O)/C=C/[C@H]1[C@](C)(O)[C@@H](O)[C@H](O)C2C(C)(C)CCC[C@@]21C` (stereo partly specified) belongs “inactive”; to `C=C[C@H]1[C@H](O[C@@H]2O[C@H](CO)[C@@H](O)[C@H](O)[C@H]2O)OC=C(C(=O)OC)[C@H]1CCO`, “inactive”; to `CCc1c(CC(N)=O)c2cc(OCCCP(=O)(O)O)ccc2n1Cc1ccccc1`, “inactive”.
On the same count and under the same terms, to `COc1c2ccoc2cc2oc(CO[C@@H]3O[C@H](CO)[C@@H](O)[C@H](O)[C@H]3O)cc(=O)c12` belongs “inactive”; to `CC(=O)O[C@H]1C[C@@H](O)C(C)(C)C2C[C@@H](OC(C)=O)[C@]3(C)C(CC[C@@]4(C)[C@H](c5ccoc5)OC(=O)[C@H]5O[C@]543)[C@]21C` (stereo partly specified), “inactive”.
Turning to `CS(=O)(=O)NCC1CCC(Nc2nc3c(s2)CCSc2ccccc2-3)CC1` (stereo unspecified), the Potency was 4.61 µM (active).
On the same count and under the same terms, to `CC1(C)[C@@H](O[C@H]2O[C@H](C(=O)O)[C@@H](O)[C@H](O)[C@H]2O[C@@H]2O[C@H](C(=O)O)[C@@H](O)[C@H](O)[C@H]2O)CC[C@]2(C)[C@H]3C(=O)C=C4[C@@H]5C[C@@](C)(C(=O)O)CC[C@]5(C)CC[C@@]4(C)[C@]3(C)CC[C@@H]12` belongs “inactive”; to `COc1cc(/C=C/C(=O)O[C@H]2[C@H](O)[C@@H](CO)O[C@@]2(CO)O[C@H]2O[C@H](CO)[C@@H](O)[C@H](O)[C@H]2O)ccc1O`, “inactive”.
Still for that read-out and setting: to `C=C1C(=O)O[C@@H]2C3=C(C)CCC[C@]3(C)CC[C@@]12O` belongs 0.731 µM (active); to `CC(/C=C/C1=CC2=CC(=O)C(C)(O)C(O)C2=CO1)=C\C(C)CCO` (stereo unspecified), “inactive”.
As to `Nc1nccn2c(C3CCC(C(=O)O)CC3)nc(-c3cc4cccc(Cl)c4[nH]3)c12` (stereo unspecified), the Potency is 580 nM (active) and 1.48 µM (active).
Same read-out and setting: to `COc1cc(CCC2=NN=C(NC(=O)c3ccc(N4C[C@@H](C)N[C@@H](C)C4)cc3)C2)cc(OC)c1` belongs 1.46 µM (active).
Still for that read-out and setting: to `O=C1C[C@]23C=CCN4CCC5c6cc7c(cc6N1[C@@]5(CC2)C43)OCO7` (stereo partly specified) belongs 14.3 µM (active); to `Cc1cc2c(N3CCCC3)nc(N3CCCC3)nc2n1C`, 7.31 µM (active); to `OC[C@H]1O[C@@H](OC(CCCCc2ccc(O)cc2)CCc2ccc(O)cc2)[C@H](O)[C@@H](O)[C@@H]1O` (stereo partly specified), “inactive”.
Still for that read-out and setting: to `COc1ccc(CC(NC(C)=O)C(=O)O)cc1` (stereo unspecified) belongs “inactive”.
For the molecule `C=C[C@@]12COC(=O)C(=C)C1[C@@H](O)[C@H](C(=C)C(=O)OC)[C@@H](OC(=O)C(=C)CO)C2` (stereo partly specified), the Potency is 1.59 µM (active).
Still for that read-out and setting: to `COc1cc2c(cc1O)CC[C@@H]1[C@@H]2CC[C@]2(C)[C@@H](O)CC[C@@H]12` belongs 0.934 µM (active).
Regarding `C[C@@H]1O[C@@H](O[C@@H]2[C@@H](O)[C@H](O[C@H]3CC[C@@]4(C)C(CC[C@]5(C)C4CC=C4[C@@H]6CC(C)(C)CC[C@]6(C(=O)O[C@@H]6O[C@H](CO)[C@@H](O)[C@H](O)[C@H]6O)CC[C@]45C)C3(C)C)O[C@H](C(=O)O)[C@H]2O)[C@H](O)[C@H](O)[C@H]1O` (stereo partly specified), the viability, % of control was 81.8% [at 9.25 µM] (inactive).
`CC(=O)N[C@H]1CCN(c2ccc(C3=NOC(CN[S+](=O)([O-])C(C)C)C3)cc2F)C1` (stereo partly specified): the Potency was 13 µM (active).
Turning to `CC(/C=C/C1(O)C(C)CC(O)CC1(C)C)OC1OC(CO)C(O)C(O)C1O` (stereo unspecified), the Potency entry is “inactive”.
As for `Cn1c(=O)c2nc(/C=C/c3cccc(Cl)c3)n(C)c2n(C)c1=O`, the Potency result was “inactive”.
